Values without a mark were called inactive. Entries that show only a call come without a potency. The source made the active and inactive calls. The call rests on the fitted dose curve.
The compounds below were run against Acetylcholinesterase (Homo sapiens) (UniProt P22303) (assay: Acetylcholinesterase (AChE) small molecule antagonists: enzyme-based qHTS assay with human liver microsomes (AID 1347399; further: nearly all actives have a fitted effect of over 60% in size)). Conditions: Potency: qHTS inhibition; outcome: qHTS inhibition; series mostly up to 115 µM.
How it was run: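 Recombinant human AChE (50 mU/mL in the enzyme mix) and human liver microsomes (0.25 mg/mL final) were preincubated with compound and NADPH (0.25 mg/mL final) for 30 min at 37 C. Acetylthiocholine/DTNB was then added; thiocholine was read colorimetrically after 10 min at room temperature.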

Sequence of Acetylcholinesterase (Homo sapiens) (P22303 whole entry, looked up): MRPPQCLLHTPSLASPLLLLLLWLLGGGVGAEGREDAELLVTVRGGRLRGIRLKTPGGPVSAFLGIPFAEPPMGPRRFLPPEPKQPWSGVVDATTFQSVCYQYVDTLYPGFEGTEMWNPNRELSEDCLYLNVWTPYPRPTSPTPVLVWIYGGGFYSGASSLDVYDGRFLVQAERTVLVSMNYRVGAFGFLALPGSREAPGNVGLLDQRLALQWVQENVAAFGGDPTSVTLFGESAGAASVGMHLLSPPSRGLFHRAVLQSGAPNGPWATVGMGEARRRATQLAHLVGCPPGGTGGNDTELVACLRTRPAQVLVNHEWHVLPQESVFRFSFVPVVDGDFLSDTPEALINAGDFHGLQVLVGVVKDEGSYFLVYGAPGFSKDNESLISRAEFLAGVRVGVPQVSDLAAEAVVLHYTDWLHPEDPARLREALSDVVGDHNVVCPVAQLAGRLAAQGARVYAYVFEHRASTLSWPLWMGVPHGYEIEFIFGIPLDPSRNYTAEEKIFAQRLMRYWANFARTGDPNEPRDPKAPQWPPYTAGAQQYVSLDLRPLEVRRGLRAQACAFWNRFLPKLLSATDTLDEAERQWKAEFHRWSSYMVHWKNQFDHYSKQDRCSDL

Structure (SMILES) | Potency | activity change, negative = inhibition
CC(C)CC(=O)OCc1ccccc1 | inactive | –
CN1CCc2cccc3c2[C@H]1Cc1ccc(O)c(O)c1-3 | inactive | –
COC(C)CCO (stereo not given) | inactive | –
Nc1c(Cl)cc(Cl)cc1[N+](=O)[O-] | inactive | –
c1ccc(CSCc2ccccc2)cc1 | inactive | –
O=C(Nc1ccccc1SSc1ccccc1NC(=O)c1ccccc1)c1ccccc1 | inactive | –
c1ccc2c(c1)c1cccc3ccc4cccc2c4c31 | inactive | –
COC(=O)CC(=O)C(C)(C)C | inactive | –
CC(CO)(CO)C(=O)O | inactive | –
CCCCCCCC/C=C\CCCCCCCCN | inactive | –
C[C@@H]1CN(c2c(F)c(N)c3c(=O)c(C(=O)O)cn(C4CC4)c3c2F)C[C@H](C)N1 | – | 0.841% [at 23.6 µM]
CC[C@H](C)C(=O)O[C@H]1C[C@H](O)C=C2C=C[C@H](C)[C@H](CC[C@@H](O)C[C@@H](O)CC(=O)O)[C@H]21 | inactive | –
CC(C)(N)CO | inactive | –
OCCCCCCCl | inactive | –
CSc1ccc2c(c1)N(CCC1CCCCN1C)c1ccccc1S2 (stereo not given) | inactive | –
COC(=O)CCC(=O)OC | inactive | –
CC(O)c1ccccc1 (stereo not given) | inactive | –
O=C(O)CNC(=O)c1ccc(CO)o1 | inactive | –
O=Cc1ccc(O)c(O)c1O | inactive | –
COC(CC(C)CCCC(C)(C)O)OC (stereo not given) | inactive | –
CC(C)OP(=O)(CP(=O)(OC(C)C)OC(C)C)OC(C)C | inactive | –
CC(C)N=C(N)/N=C(\N)Nc1ccc(Cl)cc1 | inactive | –
c1ccc2nccnc2c1 | inactive | –
CCc1nnc(NS(=O)(=O)c2ccc(N)cc2)s1 | inactive | –
CC(CC=O)CCCC(C)(C)O (stereo not given) | inactive | –

Source: PubChem BioAssay (Tox21)
